# Only some compounds are listed: those with a hit (about 27% of all), similar ones and a draw of the others.
# EphB4 ephrin blk: EphB4-ephrin-B2 interaction antagonists, primary screen, biochemical, TNYL-RAW peptide probe, fluorescence polarization; inhibition, % at 7 µM; Ephrin type-B receptor 4 (Homo sapiens), P54760; 97,000 compounds, 0.15% hits; EphB4 LBD / TNYL-RAW-Alexa532 peptide;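 active means inhibition above the screen-wide mean inhibition plus 3 SD, cut at about 15% in these data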
# CYP2C19 inh: blockers of cytochrome P450 2C19 activity – biochemical, luminescence, ADME assay, primary screen; AID 778, 2007; CYP2C19 Supersomes, luciferin-H EGE luminescence, 30 min; 96,000 compounds, 21% hits; inhibition, % at 5 µM;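 active means CYP2C19 inhibition above a set limit at 5 µM in the primary screen, cut at about 50% in these data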
# CYP2C9 inhib: blockers of cytochrome P450 2C9 activity – biochemical, luminescence, ADME assay, primary screen; P11712; CYP2C9 Supersomes, luciferin-H conversion; inhibition, % at 5 µM; 96,000 compounds, 20% hits; AID 777, 2007;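 active means blocking of liver enzyme CYP2C9 beyond about 50% at 5 µM, limit read from the data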
# CYP2C9 activ: human CYP2C9 activators, primary screen, biochemical, luminescence. Cytochrome P450 2C9 (Homo sapiens), P11712. activation factor at 5 µM. recombinant CYP2C9, luciferin-H conversion; active compounds read high; factor 1 = untreated enzyme, 0 = blocked. AID 1024, 2008. 96,000 compounds, 1.4% hits;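 active means activation factor of 2 or more for CYP2C9 at a 5 µM dose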
# CYP2C19 activ: human CYP2C19 activators, primary screen, biochemical, luminescence. 96,000 tested, under 10 active. recombinant CYP2C19, luciferin-H EGE luminescence; active compounds read high; 0 = fully inhibited enzyme, 1 = untreated enzyme. activation factor at 5 µM. Cytochrome P450 2C19 (Homo sapiens), P33261. AID 1025, 2008;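 active means activation factor of at least 2 at 5 µM in the primary screen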
# A number is an active result; . = inactive; / = no result given.
SMILES,EphB4 ephrin blk,CYP2C19 inh,CYP2C9 inhib,CYP2C9 activ,CYP2C19 activ
CC(C)Sc1nnc(-c2c[nH]c3ccccc23)n1C,.,68,.,.,.
CN(C)c1ccc(NC(=O)CN2C(=O)CC(c3ccccc3)=Nc3ccccc32)cc1,.,.,72.2,.,.
CC12CCC(C(=O)NC3CCCC3)(CC1=O)C2(C)C (configuration not stated),.,.,.,.,.
CC(C)c1nc(SCC(=O)N2c3ccccc3CC2C)c2ccccc2n1 (configuration not stated),.,59,99,.,.
CCOc1ccc(OCC(=O)Nc2ccc(S(=O)(=O)Nc3cc(C)nc(C)n3)cc2)cc1,.,.,.,.,.
CCCn1c(SCC(=O)N2CCN(c3ccc(OC)cc3)CC2)nc2c1c(=O)n(C)c(=O)n2C,.,.,.,.,.
CCOc1ccc(S(=O)(=O)N2CCN(c3ccccc3)CC2)c2cccnc12,.,.,59.1,.,.
O=C(O)c1cc(-c2ccccc2)c(N2CCOCC2)s1,.,.,.,.,.
O=Nc1c(O)n(Cc2ccc(Cl)cc2Cl)c2ccccc12,.,.,60,.,.
CCC(=O)Nc1ccc(Oc2ccc3c(c2)C(=O)N(c2ccc(O)cc2)C3=O)cc1,.,76.9,.,.,.
O=C(c1cccc2ccccc12)n1nnc2ccccc21,.,/,/,/,/
Cc1ccc(S(=O)(=O)C2(C(=O)Nc3ccc(F)cc3)CC2)cc1,.,.,.,.,.
Cc1ccc(CNC(=O)C2(NC(=O)Nc3ccc(C)cc3)CCCCC2)cc1,.,.,54,.,.
NC(=O)COc1c(-c2ccccc2)oc2ccccc2c1=O,.,.,.,.,.
Cc1cc(-c2ccc(Cl)cc2)c(C#N)c(N)n1,.,.,.,.,.
O=C(COc1ccc(CO)cc1Cl)Nc1ccc(F)cc1,.,58,.,.,.
Clc1ccccc1-c1nnn(Cc2ccc(-c3nn[nH]n3)cc2)n1,.,68,86,.,.
N#CC(C#N)=CC1=C2OC(c3ccccc3)=CC(c3ccccc3)=C2CCC1,.,.,79.2,.,.
COCCNC(=O)CN(c1ccccc1OC)S(C)(=O)=O,.,.,.,.,.
CCCCCNC(=O)CCc1ccccc1,.,/,/,/,/
c1ccc2c(CSc3nnc(-c4ccncc4)o3)cccc2c1,.,96.4,91.3,.,.
CN(Cc1ccccc1)Cc1nc2c(c(=O)n(C)c(=O)n2C)n1Cc1ccc(Cl)cc1,.,.,50,.,.
C/C(=N/NC(=O)c1ccc(Cl)s1)c1ccc(NC(=O)COc2ccc(Cl)cc2)cc1,.,.,.,.,.
Fc1ccccc1C(c1nnnn1Cc1ccc2c(c1)OCO2)N1CCN(Cc2ccco2)CC1 (configuration not stated),.,.,.,.,.
Cn1c2c(c(=O)n(C)c1=O)C(C(F)(F)F)(C(F)(F)F)N=C(c1ccccc1Cl)N2,.,.,73.0,.,.
SMILES,EphB4 ephrin blk,CYP2C19 inh,CYP2C9 inhib,CYP2C9 activ,CYP2C19 activ
CN(CC(=O)O/N=C(\N)c1ccc([N+](=O)[O-])cc1)S(=O)(=O)c1ccc2ccccc2c1,.,.,.,2.3,.
O=C(Nc1ccccc1C(=O)N/N=C/c1ccc(F)cc1)c1ccccc1Br,.,.,.,.,.
CCOC(=O)C1=C(C)NC2=C(C(=O)CC(c3cccs3)C2)C1c1cccs1 (configuration not stated),.,/,/,/,/
CC(=O)Nc1cccc(C(=O)OCc2ccccc2)c1,.,98,.,.,.
COC(=O)c1cc(OC)c(OC)c(OC)c1N,/,64.2,.,.,.
Cc1onc(-c2ccccc2Cl)c1C(=O)NCCN1CCOCC1,.,.,.,.,.
Cc1noc(C)c1COc1cccc(C(=O)Oc2ccc3c(c2)OCO3)c1,.,67.1,88.4,.,.
NC(=S)N/N=C/c1ccc(-c2cc(Cl)ccc2Cl)o1,.,.,.,.,.
COc1ccc(OC)c(S(=O)(=O)n2nc(C)cc2C)c1,.,68.1,.,.,.
CCCCN(CC)S(=O)(=O)c1ccccc1,.,81.0,.,.,.
Cc1ccc(-c2csc(N3CCC(NS(=O)(=O)c4ccc5c(c4)OCCO5)CC3)n2)cc1,.,.,63,.,.
CCOC(=O)c1c(C)nc2sc(C(N)=O)c(N)c2c1-c1ccc(OC)cc1,.,.,.,.,.
O=c1oc2ccccc2n1CCCCCn1c(=O)oc2ccccc21,.,84,.,.,.
CN(C)c1ccc(C(=O)OCC(=O)Nc2ccc(S(N)(=O)=O)cc2)cc1,.,.,.,.,.
CC1(C)Cc2c(sc3c2C2=NCCN2C=N3)CO1,.,.,.,.,.
COc1ccc(-c2cc(CCCC(=O)NCc3ccccn3)no2)cc1,.,56,67,.,.
Cc1cccn2c(=O)c3cc(C(N)=S)c(=N)n(CCCOC(C)C)c3nc12,.,86.2,.,.,.
COc1ccc(N2C(C(C)=O)=NN(c3ccccc3)C2c2cccs2)cc1 (configuration not stated),.,.,56,.,.
O=C(CCCOc1ccccc1)Nc1ccncc1,/,99,97,.,.
CC(=O)N1CCN=C1SCc1ccccc1F,/,.,.,.,.
COc1cccc(C(=O)Nc2ccc(C(=O)O)cc2)c1,.,.,.,.,.
CC(=O)Nc1cccc(C(=O)OC(C(=O)c2ccc(C)c(C)c2)c2ccccc2)c1 (configuration not stated),.,.,.,.,.
Cc1ccc(S(=O)(=O)N2CCC(C(N)=O)CC2)c(C)c1C,.,.,.,.,.
O=C1CC(N2CCOCC2)C(=O)N1Cc1ccc(N2CCCC2=O)cc1 (configuration not stated),.,.,.,.,.
CCC(=O)NCCC(c1ccco1)c1ccccc1OC (configuration not stated),.,/,/,/,/
SMILES,EphB4 ephrin blk,CYP2C19 inh,CYP2C9 inhib,CYP2C9 activ,CYP2C19 activ
CC(C)NC(=O)c1c(O)c2ccccc2[nH]c1=O,/,.,.,.,.
O=C(c1ccccc1)N1CCN(C2CCCCCC2)CC1,.,.,.,.,.
CN(CC(=O)Nc1ccc(F)c(F)c1F)c1cnccn1,.,/,/,/,/
O=C(C1CC(c2ccccc2O)=NO1)N1CCc2ccccc2C1 (configuration not stated),.,62,.,.,.
Cc1ccccc1OC(C)c1nc(-c2ccccc2)no1 (configuration not stated),.,70,73,.,.
CCOc1nc(Nc2ccc(OC)c(Cl)c2)nc(N2CCN(c3ccc(OC)cc3)CC2)n1,.,.,67,.,.
CC1=CC(C)(C)N(C(=O)CSc2ncn[nH]2)c2ccc(C)cc21,.,89.4,55.4,.,.
CCCOc1ccc([N+](=O)[O-])cc1C1NC(=S)NC(c2ccccc2)=C1C(=O)OCC (configuration not stated),.,.,67,.,.

# Bioassay records deposited in PubChem BioAssay by several laboratories.
